# ARNT-TACC3 inh: disruptors of ARNT/TACC3 protein interaction, primary screen, biochemical, AlphaScreen, single concentration; AlphaScreen His-ARNT PAS-B/GST-TACC3 binding, luminescence; TACC3 fragment carries E629A point mutation; inhibition, % at 9.99 µM; hit rate 0.66% among 390,000;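 active means mean inhibition of replicates at least 50% and at least half of replicates each reaching 50%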
# sPLA2-III inh: human group III sPLA2 inhibitors, primary screen, biochemical, QFRET, BODIPY PC-A2 liposome substrate; Group 3 secretory phospholipase A2 (Homo sapiens), Q9NZ20; QFRET BODIPY PC-A2 liposome hydrolysis, fluorescence; inhibition, % at 12.2 µM; hit rate 0.56% among 370,000;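 active means inhibition above mean plus 3 SD of compounds lying within the high and low control bounds, cut at about 19% in these data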
# DAGLB inhibitor: DAGLB lipase inhibitors, primary screen, biochemical, fluorescence, HTS. AID 504411, 2011. Diacylglycerol lipase-beta (Homo sapiens), Q8NCG7. hit rate 0.059% among 340,000. inhibition, % at 5.17 µM. HEK293T DAGLB membrane lysate, EnzChek fluorogenic substrate; in the data active means inhibition above about 34%
# Neddylation inh: inhibitors of cullin neddylation, primary screen, biochemical, TR-FRET, uHTS, NAE and Ubc12; NEDD8-conjugating enzyme Ubc12 (Homo sapiens) + NEDD8-activating enzyme E1 regulatory …; inhibition, % at 25 µM; hit rate 0.58% among 360,000; in the data active means inhibition above about 36%
# NadD block: inhibitors of S. aureus NadD, primary screen, biochemical, colorimetric, uHTS; Nicotinate-nucleotide adenylyltransferase NadD (Staphylococcus aureus N315); hit rate 0.78% among 360,000; purified NadD enzyme, colorimetric absorbance read-out; inhibition, % at 20 µM; in the data active means inhibition above about 26%
# Neddyl inh conf: blockade of NEDD8 conjugation to cullin – biochemical, TR-FRET, single concentration, confirmation. shares compounds with Neddylation inh. TR-FRET cullin neddylation biochemical assay. hit rate 13% among 1,800. calls only at 25 µM; in the data active means inhibition above about 40%;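 further: neddylation substrate is the cullin 1 ring ligase complex with SKP2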
# A number is an active result; 0 = inactive; - = no result shown; + = active, no number. Shown are actives, neighbours in structure and some others; about 2% of the full set was active somewhere.
SMILES,ARNT-TACC3 inh,sPLA2-III inh,DAGLB inhibitor,Neddylation inh,NadD block,Neddyl inh conf
COc1cccc(-c2ccc3n(c2=O)C[C@H]2[C@H](CO)[C@@H](C(=O)NCCN4CCCCC4)N(C)[C@@H]32)c1,0,-,-,-,-,-
CC(Sc1nncs1)C(=O)Nc1ccc(S(=O)(=O)Nc2ncccn2)cc1 (configuration not stated),48,0,0,0,0,-
O=C1N/C(=C/c2cccn2-c2ccccc2)C(=O)N1Cc1ccccc1F,0,0,0,37.9,0,0
COCC(=O)N1[C@@H]2Cn3c(ccc(-c4ccccc4)c3=O)[C@H]1[C@@H](C(=O)NCc1ccccn1)[C@@H]2CO,0,-,-,-,-,-
CC(=O)c1sc(-c2ccc(F)cc2)cc1NS(=O)(=O)c1ccccc1,0,0,0,40.8,0,0
O=C(CSc1cccc2cccnc12)NCc1ccco1,0,0,0,-,0,-
COc1cc(C(=O)NCCNc2nc3c(C)cccc3cc2C#N)cc(OC)c1OC,-,0,0,0,0,-
COCCNC(=O)C(c1ccc(C)o1)N(C(=O)c1snc(C(N)=O)c1N)c1cccc(C)c1 (configuration not stated),0,0,0,45,0,0
Cc1c(O)ccc2c(-c3ccccc3)cc(=O)oc12,0,0,0,-,0,-
O=c1c[n+]([O-])c2ccccc2n1OCc1c(F)cccc1F,0,0,0,42,0,+
C[C@H]1CCCCO[C@H](CN(C)C(=O)C2CCCCC2)[C@@H](C)CN([C@@H](C)CO)C(=O)c2cc(NC(=O)Cc3ccccc3)ccc2O1,0,-,-,-,-,-
CCCC#Cc1ccc2c(c1)O[C@H](CN(C)Cc1ccncc1)[C@@H](C)CN([C@@H](C)CO)S2(=O)=O,0,-,-,-,-,-
CCCCOc1ccc(S(=O)(=O)N2CCN(c3ccc(N4CCN(CC)CC4)nn3)CC2)cc1,0,0,0,46,0,0
CSc1cc(-c2ccccc2)[nH]c(=O)c1C#N,-,0,0,0,0,-
Cc1ccc(S(=O)(=O)Oc2ccc(/C=C3\C(=N)N4N=C(S(C)(=O)=O)SC4=NC3=O)cc2)cc1,0,0,0,0,34,-
C/C=C/c1ccc2c(c1)O[C@H](CN(C)C)[C@@H](C)CN([C@H](C)CO)S2(=O)=O,0,-,-,-,-,-
C[C@@H]1CN([C@H](C)CO)C(=O)CCCn2cc(nn2)CO[C@H]1CN(C)Cc1ccc2c(c1)OCCN2C,0,-,-,-,-,-
O=C(CN1CCOCC1)NCC[C@H]1CC[C@@H](NC(=O)Cc2ccccn2)[C@@H](CO)O1,0,-,-,-,-,-
CCOc1ccc(NC(=S)N=Nc2c(O)[nH]c3ccccc23)cc1,0,0,0,0,0,-
COc1cc(OC)cc(C(=O)Nc2nnc(-c3cccnc3)o2)c1,62,0,0,0,0,-
CCCC#Cc1cnc2c(c1)C(=O)N([C@@H](C)CO)C[C@H](C)[C@H](CN(C)C(=O)Nc1ccc(OC)cc1)O2,0,-,-,-,-,-
CCCCC(C(=O)NC1CCCC1)N(Cc1ccccc1)C(=O)c1snc(C(N)=O)c1N (configuration not stated),0,0,0,0,0,-
COC(=O)c1ccc(C(=O)OC)c(NC(=O)/C=C/C(=O)O)c1,0,0,0,44.2,0,0
CCCN1C[C@H](C)[C@H](OC)CN(C)C(=O)c2cc(NS(=O)(=O)c3cn(C)cn3)ccc2OC[C@@H]1C,0,-,-,-,-,-
O=C(CCSCCc1ccccn1)Nc1ccc(Br)cc1F,0,0,0,0,0,-
SMILES,ARNT-TACC3 inh,sPLA2-III inh,DAGLB inhibitor,Neddylation inh,NadD block,Neddyl inh conf
CCCCN(CC)CCCNC(=O)c1cc2c(-c3ccc(OC)c(OC)c3)nn(C)c2s1,0,0,0,53.2,0,0
CCCCNC(=O)[C@@H]1CSC2c3ccc(OC)c(OC)c3C(=O)N21 (some centres not stated),0,0,0,41.6,0,0
Cc1ccccc1NC(=S)NCC(c1cccnc1)N1CCOCC1 (configuration not stated),0,0,0,0,0,-
CS(=O)(=O)N1Cc2ccccc2CC1C(=O)O (configuration not stated),0,0,0,0,0,-
CC(C)CC#Cc1cnc2c(c1)C(=O)N([C@H](C)CO)C[C@@H](C)[C@@H](CN(C)C(=O)Cc1ccncc1)O2,0,-,-,-,-,-
O=C(C[C@@H]1CC[C@H]2[C@@H](COC[C@H](O)CN2Cc2nccs2)O1)NCc1ccc(F)cc1,0,-,-,-,-,-
CCn1c(O)c(/C=C/C=C/C=Nc2ccccc2)sc1=S,0,0,0,0,0,-
CC(C)NC(=O)N(C)C[C@H]1Oc2cc(C#Cc3ccc(F)cc3)ccc2S(=O)(=O)N([C@H](C)CO)C[C@@H]1C,0,-,-,-,-,-
CCc1nn2c(N3CCOCC3)cc(C)nc2c1-c1ccc(F)cc1,0,0,0,0,0,-
CCOc1ccccc1N(C(=O)c1snc(C(N)=O)c1N)C(C(=O)NCC1CCCO1)c1ccc2ncccc2c1 (configuration not stated),0,0,0,52,0,0
O=C(Nc1cccnc1Cl)c1cc(-c2cccc(O)c2)on1,0,0,0,70,0,+
COc1ccc(CNC(=O)CSc2cccc3cccnc23)cc1,0,0,0,43,0,0
Cc1cccc(-n2ncc3c(NC(C)C)ncnc32)c1,0,0,0,38.9,0,0
O=C(COC(=O)c1cc(-c2cccc3ccccc23)nc2ccccc12)NC1CCS(=O)(=O)C1 (configuration not stated),0,0,0,0,0,-
COc1ccccc1N1CCN(C(=O)c2cc3c(s2)-c2ccccc2OC3)CC1,0,0,0,43,0,0
CCCc1cc2c(=O)c(-c3ccccn3)c(C)oc2cc1O,0,0,0,45.0,0,0
Cc1ccc(-c2cc(-c3ccco3)c(C#N)c(=O)[nH]2)cc1,0,0,0,96.3,0,0
CC(C)CC#Cc1cnc2c(c1)C(=O)N([C@@H](C)CO)C[C@H](C)[C@@H](CN(C)C(=O)c1cnccn1)O2,0,-,-,-,-,-
O=C(c1cc(-c2ccccc2Cl)on1)N1CCN(C(=O)c2ccco2)CC1,0,0,0,0,0,-
CN(CCO)S(=O)(=O)c1ccc2c(c1)C(=NO)c1cc(S(=O)(=O)N(C)CCO)ccc1-2,0,0,0,49.4,0,0
COc1cccc(N(C(=O)c2snc(C(N)=O)c2N)C(C(=O)NCc2ccccc2)c2ccc(O)cc2)c1 (configuration not stated),0,0,0,52,0,+
O=[N+]([O-])c1ccc(Nc2ccc(Cl)cc2)nc1,0,0,-,0,0,-
COc1ccccc1N1CCN(C(=O)c2cc3c(=O)n4cccc(C)c4nc3s2)CC1,0,0,0,49,0,+
O=C(COc1ccccc1)Nc1ccc(-c2nnc(-c3ccco3)o2)cc1,0,0,0,38.9,0,0
O=c1c[n+]([O-])c2ccccc2n1OCc1ccccn1,-,0,0,37,0,0

# Bioassay records deposited in PubChem BioAssay by several laboratories.
